A selection: hits, their analogues and other compounds. The true share with any hit is near 2.2%.
PPC-1+TRAIL kill: PPC-1 cancer cell killing with TRAIL present. PPC-1 cells + TRAIL, ATPLite viability luminescence. AID 1443. actives 0.41% (n = 220,000). cell killing (% activity), % at 4 µM or 5 µM;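 active means cell killing above 50% in the first pass at 4 µM, then a duplicate retest at 5 µM averaging 50% or more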;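 further: plate controls were cells with TRAIL plus DMSO for no effect and medium-only wells lacking cells for full effect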
iPSC survival up: increases survival of single human iPS cells | hiPSC single-cell survival, ATPlite luminescence; 100% = ROCK inhibitor wells, 0% = DMSO | survival enhancement, % at 20 µM | actives 0.044% (n = 360,000) | AID 602274; in the data active means survival enhancement above about 18%;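 further: cells exposed to compounds for 16 hours before the ATP read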
KKLEB cytotox: counter-screen for CF NF-kB inhibitors: cytotoxicity | KKLEB CF airway cells viability, ATPlite luminescence, overnight; stronger effect = lower value; cells stimulated with P. aeruginosa culture filtrate | activity change (cytotoxicity), % at 5 µM | actives 0.36% (n = 360,000);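 active means corrected activity change at or below -50% at 5 µM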
CF NFkB block: cystic fibrosis NF-kB activation inhibition; actives 0.86% (n = 360,000); AID 588850; KKLEB NF-kB-GFP reporter, PAF-induced, GFP fluorescence overnight; inhibition, % at 5 µM;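 active means at least 50% inhibition at 5 µM, scaled per plate between neutral and stimulator controls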;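 further: PAF is a Pseudomonas aeruginosa culture filtrate used as stimulus; plate controls were PAF-stimulated DMSO wells for no effect and unstimulated DMSO wells for full effect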
C8 TRAIL sens: caspase-8 TRAIL sensitization; NB7+C8 cells + TRAIL, ATPlite viability luminescence; inhibition (viability loss, TRAIL sensitization), % at 10 µM; actives 1% (n = 360,000);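 active means compounds causing at least 50% loss of cell viability in the single-dose screen, relative to plate controls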
HIF-2a block: blocks HIF-2a reporter activity; 786-0 RCC cells HIF-2a reporter, luciferase luminescence, overnight; inhibition, % at 18.8 µM; actives 0.72% (n = 360,000); AID 624352;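 active means inhibition of the luminescence signal of 40% or more relative to plate controls, in a single-dose primary screen at 18.75 µM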
The depositor's hits bear a star; nt = no result shown.

SMILES | PPC-1+TRAIL kill | iPSC survival up | KKLEB cytotox | CF NFkB block | C8 TRAIL sens | HIF-2a block
CS(=O)(=O)c1ccc(C(=O)OCC(=O)NC(=O)C2CCCCC2)cc1[N+](=O)[O-] | 9.0 | -1.4 | -19.7 | 74.4* | -3.0 | 17.8
NC(=S)NN=C1CSSC1 | nt | -2.4 | 2.9 | 70.3* | 17.3 | -1.5
COc1ccc2c(c1)c(=O)oc1c(C)c(OC(C)C(=O)N[C@@H](Cc3c[nH]c4ccc(O)cc34)C(=O)O)ccc12 (some centres undefined) | nt | -0.4 | 0.3 | -8.9 | -12.3 | -1.7
CN(C)Cc1c(C(=O)N/N=C/C2CC=CCC2)nnn1-c1nonc1N (centres undefined) | nt | 0.1 | 5.4 | 11.2 | 16.2 | 2.2
COc1cccc(-c2cc(C(=O)Nc3ccncc3)c3ccccc3n2)c1 | nt | -0.3 | 7.2 | -35.4 | 4.5 | -2.0
Cc1ccc(N=C(N)N=C(N)N)cc1 | -11.1 | -0.7 | 0.3 | 4.8 | 0.8 | 27.7
CCn1c(SCC(=O)N/N=C/c2ccc(OC)c(OC)c2)nc2ccccc21 | 13.0 | 1.1 | -12.8 | 11.6 | 14.2 | -5.4
CC(C)(C)OC(=O)N[C@@H](Cc1ccccc1)c1nnc(S(=O)(=O)Cc2ccccc2)o1 | 6.1 | nt | nt | nt | nt | nt
CC(/C=C(\NC(=O)c1ccccc1)C(=O)N=Nc1c(O)[nH]c2ccc(C)cc12)=C\c1ccccc1 | 21.9 | 0.6 | -14.5 | 52.7* | 2.9 | 11.0
CC(=NO)c1cc(Br)c2cccc3c2c1CC3 | nt | -0.4 | -2.3 | 8.3 | 9.7 | -18.6
Cc1ccc(N(CC(=O)N2CCc3ccccc3C2)S(C)(=O)=O)cc1 | nt | 4.6 | -8.6 | 1.9 | -5.1 | 12.8
Cc1cccc(-n2ncc3c(N4CCC(C)CC4)ncnc32)c1 | 21.7 | -0.4 | -22.7 | 9.1 | 50.1* | -137.3
CCOc1ccc(-n2nc3cc(C)c(N)cc3n2)cc1 | nt | -0.6 | -11.2 | -20.4 | 58.7* | -174.4
CC1(C)Cc2c(sc3nc(SCC(=O)O)nc(N)c23)CO1 | nt | -0.3 | -3.3 | 18.4 | -4.4 | 14.5
CCOc1cccc2cc(-c3cn4cc(C)ccc4n3)c(=O)oc12 | 45.6 | -6.4 | -40.6 | -1.6 | 65.8* | -178.8
CN1CCN(Cc2cc(Cl)c3cccnc3c2OC(=O)c2cccs2)CC1 | 21.1 | 1.3 | 5.0 | -5.2 | 7.5 | 10.8
Cc1cc(N2CCN(C)CC2)ccc1NC(=O)c1ccc(-c2ccc(Cl)cc2)o1 | nt | -0.5 | -12.5 | 12.0 | 32.8 | 41.1*
O=C(CCCN1C(=O)/C(=C/c2ccccc2Cl)SC1=S)NNC(=O)c1ccccc1 | 1.1 | -1.3 | -8.2 | 14.1 | 27.9 | 90.3*
c1ccc(CCc2nn3c(-c4ccncc4)nnc3s2)cc1 | 38.8 | 3.5 | -13.7 | 72.0* | 11.5 | -7.6
COc1ccc(NC(=O)c2cc(-c3cccc(OC)c3)on2)cc1 | 7.3 | 0.0 | -2.7 | -23.1 | 7.4 | -107.0
CN(c1ccccc1)S(=O)(=O)c1ccc(NC(=O)c2ccccc2C(=O)O)cc1 | nt | 1.4 | 1.3 | -8.1 | -0.2 | 7.7
COc1cc(N(C(=O)Cc2cccs2)C(C(=O)NC2CCCCC2)c2ccc(C)cc2)ccc1-n1cnnn1 (centres undefined) | 22.3 | -0.9 | -56.4* | 66.8* | -2.5 | 17.5
O=S(=O)(NCCC1=CCCCC1)c1ccc(Br)cc1 | nt | -0.3 | -2.0 | 16.2 | -6.2 | 12.4
Cc1c(O)ccc(C(=O)CN2CCN(Cc3ccccc3)CC2)c1O | nt | 0.9 | -2.7 | -6.8 | 11.6 | -0.4
CCOC(=O)c1cnc2cc(-c3ccc(Cl)cc3)nn2c1N | 17.4 | 1.0 | 11.1 | -8.6 | 5.3 | -172.3
SMILES | PPC-1+TRAIL kill | iPSC survival up | KKLEB cytotox | CF NFkB block | C8 TRAIL sens | HIF-2a block
CC(=O)OCCN(C)c1cc(SC(C)C)c2nonc2c1[N+](=O)[O-] | 9.6 | 2.8 | 6.1 | 4.4 | 2.7 | 12.6
Cc1cc(C)c(S(=O)(=O)c2ccc(Cl)cc2C)c(Cl)n1 | 16.2 | -0.5 | 2.7 | 6.7 | -3.8 | 18.1
Cc1ccc(NS(=O)(=O)c2cc(NC(=O)C(C)Oc3ccccc3)ccc2C)c(C)c1 (centres undefined) | -0.2 | 1.1 | 2.3 | 9.7 | 6.7 | 27.7
Cc1nnc(NC(=O)CSc2ccc(-c3ccc(Cl)cc3)nn2)s1 | -5.7 | 0.2 | -5.6 | -7.0 | 13.3 | -26.6
Cc1ccc2nc(NC(=O)c3cccc(-c4cc5ccccc5oc4=O)c3)sc2c1 | -1.8 | nt | nt | nt | nt | nt
Cc1ccc(-c2nn3c(C)nnc3s2)cc1NC(=O)c1ccc(-c2ccc(Cl)cc2Cl)o1 | -15.1 | 1.3 | -32.4 | 16.1 | 60.1* | -1.1
O=C(CCC1CCN(Cc2nccs2)CC1)Nc1ccccc1 | nt | -1.4 | -4.9 | 3.2 | 5.0 | -67.0
COc1ccc(C(=O)Nc2ccccc2C(=O)Nc2cccnc2)cc1 | nt | -0.7 | -9.3 | -2.4 | 53.0* | -136.6
O=c1[nH]c(N/N=C\c2ccc3c(c2)OCO3)nc2ccccc12 | 44.0 | -3.6 | -12.1 | 13.5 | 52.5* | -230.8
O=C(CN1C(=O)c2ccccc2S1(=O)=O)c1ccccc1 | 19.5 | -2.5 | 0.6 | 0.5 | 28.8 | 46.5*
CC1=Nn2c(nnc2-c2ccccc2Cl)SC1 | -12.1 | -2.6 | -5.5 | -10.5 | -1.6 | 6.7
CCOC(=O)c1cnc2c(-c3ccccc3)cnn2c1C | 23.2 | -2.5 | -13.1 | -20.5 | 58.5* | -263.0
O=C(Nc1nccs1)c1ccc(-c2ccc(F)cc2)o1 | 48.8 | -0.7 | -4.9 | -77.7 | 53.7* | -306.7
COc1ccc(-c2csc(/C(C#N)=C\c3ccc(OC)c([N+](=O)[O-])c3)n2)cc1 | -3.8 | 2.1 | -13.4 | -15.1 | 2.8 | 1.3
CCN1/C(=C/c2ccc3cccc(C)c3[n+]2CC)Sc2ccccc21 | 25.0 | -4.4 | -37.9 | -88.8 | 61.2* | 11.0
O=C(CCCN1C(=O)/C(=C/c2ccccc2Cl)SC1=S)NNC(=O)c1cccnc1 | 11.6 | -0.6 | -6.0 | -3.4 | 11.9 | 84.2*
CCOC(=O)c1cn(-c2ccccc2CO)c2c(F)c(F)c(F)cc2c1=O | -9.7 | 1.1 | -13.0 | 10.1 | 1.7 | 12.4
COc1ccc(Br)cc1CNC(=O)Cc1c(C(=O)O)[nH]c2ccc(Cl)cc12 | -11.3 | 1.3 | -11.6 | 16.6 | 2.7 | 16.5
CCC(=O)N1CCc2cc(S(=O)(=O)NC(C(=O)NC3CCCc4ccccc43)C(C)C)ccc21 (centres undefined) | 61.6* | -0.9 | -1.0 | -10.1 | 8.3 | 14.8
COc1ccccc1NC(=S)c1ccccc1 | -7.1 | -1.2 | -0.6 | 6.1 | -11.3 | -24.5
CCOC(=O)c1c(N)n(CCOC(=O)c2cccs2)c2nc3ccccc3nc12 | -6.4 | -1.3 | -37.7 | 50.3* | -3.5 | -6.3
